Rows were chosen to be rich in hits. Some 2.1% of all compounds tested hit in one or more screens of this group.
HIF-2a inh: inhibitors of HIF-2a. 360,000 tested, 0.72% active. inhibition, % at 18.8 µM. AID 624352. 786-0 RCC cells HIF-2a reporter, luciferase luminescence, overnight;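 active = inhibition of the luminescence signal of 40% or more relative to plate controls, in a single-dose primary screen at 18.75 µM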
PAX8 reporter: lowers PAX8-driven luciferase in RMG-I cells. 360,000 tested, 1.2% active. RMG-I TPO-luciferase reporter, SteadyGlo, 24 h. inhibition, % at 12.6 µM. AID 652154;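 active = mean replicate inhibition at least 60% with every replicate also reaching 60%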;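 note: luciferase light reporting Pax8 driven TPO promoter activity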
EWS-Fli block: inhibitors of EWS/Fli oncoprotein transcriptional activity; A673 NR0B1-luciferase reporter, viability-normalised; AID 651661; 350,000 tested, 0.67% active; inhibition, % at 12.6 µM;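 active = mean inhibition of at least 50% after viability correction, with every replicate also passing that limit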;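 note: firefly luciferase signal divided by Alamar Blue viability fluorescence both relative to DMSO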
CF NFkB inh: blocks PAF-induced NF-kB reporter in cystic fibrosis cells; KKLEB NF-kB-GFP reporter, GFP fluorescence overnight; inhibition, % at 5 µM; 360,000 tested, 0.86% active;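 active = at least 50% inhibition at 5 µM, scaled per plate between neutral and stimulator controls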;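 note: PAF is a Pseudomonas aeruginosa culture filtrate used as stimulus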
KKLEB cytotox: CF airway cell cytotoxicity counter-screen. KKLEB CF airway cells viability, ATPlite luminescence, overnight; active compounds read low; cells stimulated with P. aeruginosa culture filtrate. activity change (cytotoxicity), % at 5 µM. 360,000 tested, 0.36% active;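 active = corrected activity change at or below -50% at 5 µM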
A number is an active result; . = inactive; ? = inconclusive; / = not tested or not shown; ! = a repeat was not active.

SMILES	HIF-2a inh	PAX8 reporter	EWS-Fli block	CF NFkB inh	KKLEB cytotox
CCC(=O)Nc1ccc(N2CCN(C(=O)c3ccccc3C)CC2)cc1	.	/	/	.	.
C=C1CCC[C@]2(C)C[C@H]3OC(=O)C(CN(C)CC(OC)OC)[C@H]3CC12 (stereo partly specified)	.	63.2	.	.	.
COc1cccc(/C=N/Nc2ccc(S(=O)(=O)O)cc2)c1O	.	/	/	.	.
CN(C)C(=O)C[C@H]1CC[C@@H](NS(=O)(=O)c2ccccc2)[C@H](CO)O1	/	.	.	/	/
CN(C)CCCN(C(=O)c1cc(Cl)sc1Cl)c1nc2cc3c(cc2s1)OCO3	.	.	/	.	.
COc1cccc(-c2ccc3c(c2)[C@@H]2[C@@H](CCN2C(=O)NC2CCCCC2)[C@H](CO)N3C)c1	/	85.9	.	/	/
COc1cccc(-c2ccc3c(c2)[C@H]2[C@H](CCN2C(=O)NC2CCCC2)[C@H](CO)N3C)c1	/	.	.	/	/
COc1cc(OC)cc(C(=O)Nc2nnc(NC(=S)Nc3ccccc3)s2)c1	.	/	/	65	.
Cc1nc(N/N=C/c2ccccn2)sc1C	/	72.9	?	/	/
O=C(CSc1nnc(-c2ccccc2O)n1Cc1ccccc1)NNC(=O)c1ccccc1O	.	.	/	.	.
Cc1ccc(Nc2c(-c3cccnc3)nc3ccc(Br)cn23)cc1	.	.	.	.	.
COc1cccc(/C=C2\SC(=S)N(CCCC(=O)N3CCCCC3CCO)C2=O)c1 (stereo unspecified)	69	67	?	.	.
O=C([C@@H]1[C@@H](CO)[C@@H]2Cn3c(cccc3=O)[C@H]1N2C(=O)CC1CC1)N1CCc2ccccc2C1	/	/	.	/	/
C[C@@H]1CN([C@H](C)CO)C(=O)c2cc(NC(=O)Nc3ccc(F)cc3)ccc2O[C@@H](C)CCCCO[C@H]1CN(C)Cc1ccc2c(c1)OCO2	/	66	68	/	/
COCC#Cc1cnc2c(c1)C(=O)N([C@H](C)CO)C[C@@H](C)[C@@H](CN(C)Cc1ccc3c(c1)OCO3)O2	/	.	.	/	/
Cc1cccc(C(=O)Nc2cccc(C(=O)N/N=C/c3ccncc3)c2)c1	.	.	.	.	.
COc1ccccc1C(=O)Nc1ccc2c(c1)C(=O)N(C)[C@@H]1CC[C@@H](CC(=O)NCc3ccc(Cl)c(Cl)c3)O[C@H]1CO2	/	93	.	/	/
C[C@H](CO)N1C[C@H](C)[C@@H](CN(C)Cc2ccccc2)Oc2ccc(NC(=O)Nc3cccc4ccccc34)cc2CC1=O	/	.	56.2	/	/
CCN(CC)C(=O)[C@H]1C[C@H](CC(=O)NCc2cccc(C(F)(F)F)c2)C(=O)N2CCc3c([nH]c4ccc(Cl)cc34)[C@]12C	.	76	.	.	.
O=C(CN1C(=O)c2ccccc2S1(=O)=O)NCc1ccccc1Cl	.	.	.	.	.
C#CCN(C[C@@H]1[C@@H](OC(=O)NC2CCCC2)[C@@H](OC(=O)NC2CCCC2)CN(C(=O)OC(C)C)N1C(=O)OC(C)C)S(=O)(=O)c1ccc(C)cc1	.	79	.	.	.
CC1CC2(C)C(=CC1=O)CCC1C2C(O)CC2(C)C1CCC2(O)C(=O)CO (stereo unspecified)	.	.	.	67	.
CC(=O)N(C)C[C@H]1Oc2ncc(C#C[C@@H](C)O)cc2C(=O)N([C@@H](C)CO)C[C@H]1C	/	/	.	/	/
CNc1nc(Cl)nc2ncn(C)c12	.	.	.	.	.
C=CC[C@]12C=C(OC)C(=O)C(OC)=C1O[C@@H](c1ccc3c(c1)OCO3)[C@H]2C	.	/	.	.	.
SMILES	HIF-2a inh	PAX8 reporter	EWS-Fli block	CF NFkB inh	KKLEB cytotox
CC(=O)OCC(=O)[C@@]1(O)CC[C@H]2[C@@H]3CCC4=CC(=O)C=C[C@]4(C)[C@@]3(F)[C@@H](O)C[C@@]21C	.	.	.	65	.
C[C@@H]1CN([C@@H](C)CO)C(=O)c2cc(NS(=O)(=O)c3ccc(F)cc3)ccc2O[C@@H](C)CCCCO[C@H]1CN(C)C(=O)C1CCCCC1	/	.	.	/	/
COc1cccc(/C=N/Nc2ccc([N+](=O)[O-])cn2)c1O	78	91	.	100	-91
Cc1nc(Cl)c(C(=O)NCc2ccccc2)c(C)c1Cl	.	.	.	.	.
N#C/C(=C\c1ccc2c(c1)OCCO2)C(=O)NC1CCCCC1	.	100	.	.	.
CN(C[C@H]1N[C@@H](CO)[C@@H]1c1ccc(-c2cccc(F)c2)cc1)S(C)(=O)=O	/	100	.	/	/
COc1cc(Cc2nccc3cc(OC)c(OC)cc23)c(NC(C)=O)cc1OC	.	.	.	.	.
C=CC[n+]1c(/C=C2\C=Cc3cc(C)ccc3N2CC)ccc2ccccc21	.	88	.	.	.
CC1CCCN(c2ncnc3c2cnn3-c2ccc(Cl)cc2)C1 (stereo unspecified)	82	76	86	.	-64
COc1ccccc1CNC(=O)C[C@H]1C=C[C@H](NC(C)=O)[C@@H](CO)O1	/	.	.	/	/
COc1ccc(-c2cc(C(F)(F)F)nc(S(=O)(=O)CCCC(=O)Nc3cccc(O)c3)n2)cc1OC	.	63	.	86	-80
Cc1ccc(NC(=O)COC(=O)C2CCN(c3ccc(C(F)(F)F)cn3)CC2)cc1C	.	.	.	.	.
Cc1ccsc1/C=N/NC(=O)c1nnn(-c2nonc2N)c1-c1ccccc1	.	.	.	.	.
CCCCCCN(C(=O)CCl)c1ccccc1	.	104.4	.	84.9	-68.3
N#Cc1c(NC(=O)CSc2nc(-c3ccccc3)cc(C(F)(F)F)n2)sc2c1CCC2	.	.	/	.	.
C[C@@H]1CCCCO[C@H](CN(C)S(=O)(=O)c2cccs2)[C@@H](C)CN([C@@H](C)CO)C(=O)c2cc(NC(=O)Nc3ccc(C(F)(F)F)cc3)ccc2O1	/	75	.	/	/
C[C@@H]1CCCCO[C@H](CN(C)CC2CCCCC2)[C@H](C)CN([C@@H](C)CO)C(=O)c2cc(NC(=O)Nc3cccc4ccccc34)ccc2O1	/	.	.	/	/
Cn1c(N=Nc2ccccc2)nc2ccccc21	.	/	.	.	-53
CCCc1ccc(-c2cc(C(=O)N/N=C/c3ccc([N+](=O)[O-])o3)c3ccccc3n2)cc1	.	/	/	.	-50.8
COc1ccc2c3c(n(C)c2c1)[C@@H](CO)N(C(=O)CN1CCOCC1)CC31CN(C(=O)C2CC2)C1	/	/	.	/	/
COc1ccc(OC)c(CN2C(=O)c3ccccc3C2c2nnnn2-c2ccc3c(c2)OCCO3)c1 (stereo unspecified)	.	.	52	/	/
C/C=C/c1cnc2c(c1)C(=O)N([C@@H](C)CO)C[C@H](C)[C@H](CN(C)C(=O)C1CCC1)O2	/	/	.	/	/
CN(C)CCOc1ccc(-c2c(-c3ccccc3)sc3ccccc23)cc1	.	80.0	.	82.3	-89.2
COc1ccc(CN(C)C[C@H]2OCCCC[C@@H](C)Oc3ccc(NC(=O)Nc4ccc(F)cc4)cc3C(=O)N([C@H](C)CO)C[C@H]2C)cc1	/	.	67	/	/
CCCCCCCN(C(=O)CCl)c1cccc(C)c1	.	102.9	/	78.2	-87.4
COc1ccc2c(C(=O)CCl)c[nH]c2c1	.	.	.	73.1	-51.7
COc1ccccc1S(=O)(=O)N(C)C[C@@H]1Oc2cc(C#CCC(C)C)ccc2S(=O)(=O)N([C@H](C)CO)C[C@H]1C	/	/	.	/	/
